Assay results: the supplement of paper PMC13380429
Structures can show the parent of a compound that is named as a salt.

How the values were obtained:
[1] = test system: Vero E6 infected with SARS-CoV-2; assay: morphology score (similarity to uninfected cells); higher = more like uninfected cells; conditions: 24 h
[2] = test system: Vero E6 infected with SARS-CoV-2; assay: SARS-CoV-2 infection rate relative to infected DMSO; higher = more infection, active = 60 or less; conditions: 24 h

Structure (SMILES) | morphology score [1] | SARS-CoV-2 infection rate [2]
CO/N=C(\C(=O)N[C@@H]1C(=O)N2C(C(=O)O)=C(Cn3ccc(=N)n3CCO)CS[C@H]12)c1csc(N)n1 [Cefoselis sulfate] (10 µM) | 0.115 | 101% (inactive)
Cc1cc(Nc2nc(N[C@@H](C)c3ncc(F)cn3)ncc2Cl)[nH]n1 (10 µM) | 0.046 | 108% (inactive)
CC(=O)CC(c1ccccc1)c1c(O)c2ccccc2oc1=O (configuration not stated) [warfarin] (10 µM) | -0.0329 | 106% (inactive)
C=CCN1CC[C@]23c4c5ccc(O)c4O[C@H]2C(=O)CC[C@@]3(O)[C@H]1C5 (10 µM) | -0.209 | 114% (inactive)
O=c1ccn([C@@H]2O[C@H](COP(=O)(O)OP(=O)(O)OP(=O)(O)O)[C@@H](O)[C@H]2O)c(=O)[nH]1 (10 µM) | 0.267 | 97% (inactive)
CN1[C@@H]2CC[C@H]1C[C@@H](OC(=O)c1c[nH]c3ccccc13)C2 [tropisetron] (10 µM) | -0.0266 | 102% (inactive)
CNC(=O)c1c(I)c(C(=O)NCC(=O)Nc2c(I)c(C(=O)O)c(I)c(C(=O)NCCO)c2I)c(I)c(N(C)C(C)=O)c1I [ioxaglic-acid] (10 µM) | 0.0564 | 104% (inactive)
CCCCCCCCCCC[C@@H](C[C@@H]1OC(=O)[C@H]1CCCCCC)OC(=O)[C@H](CC(C)C)NC=O [orlistat] (10 µM) | 0.226 | 100% (inactive)
CC(C)CNc1ccnc(NCc2csc(-c3ccccc3)n2)n1 (0.833333 µM) | -0.0256 | 106% (inactive)
C=CCc1ccc(O)c(-c2ccc(O)c(CC=C)c2)c1 [honokiol] (10 µM) | 0.432 | 80.5% (inactive)
Oc1c(I)cc(I)c(O)c1I [riodoxol] (10 µM) | 0.0583 | 107% (inactive)
COc1ccc(CCN(C)CCCC(C#N)(c2cc(OC)c(OC)c(OC)c2)C(C)C)cc1OC (configuration not stated) [gallopamil] (10 µM) | 0.176 | 98% (inactive)
O=C(/C=C\n1cnc(-c2cc(C(F)(F)F)cc(C(F)(F)F)c2)n1)N1CC(F)(F)C1 (10 µM) | -0.303 | 116% (inactive)
Nc1c(CC(=O)O)cccc1C(=O)c1ccccc1 [amfenac] (10 µM) | 0.0516 | 104% (inactive)
Cc1cc(=O)n(-c2ccccc2)n1C [phenazone] (10 µM) | -0.0495 | 108% (inactive)
COc1c2occc2c(OC)c2c(=O)cc(C)oc12 [khellin] (10 µM) | -0.102 | 109% (inactive)
O=c1[nH]ccc2cc(OC3CCNCC3)ccc12 (10 µM) | 0.27 | 110% (inactive)
CCC[C@@H](NC(=O)N1C(=O)C(CC)(CC)[C@@H]1Oc1ccc(C(=O)N2CCN(C)CC2)cc1)c1ccc2c(c1)OCO2 (10 µM) | 0.171 | 109% (inactive)

Structure (SMILES) | morphology score [1] | SARS-CoV-2 infection rate [2]
CC(C)C[C@@H]1NC(=O)[C@@H](C(C)C)NC(=O)[C@@H]2CCCN2C(=O)[C@@H](CC(=O)O)NC(=O)[C@@H](Cc2c[nH]c3ccccc23)NC1=O (10 µM) | 0.163 | 103% (inactive)
CCOC(=O)N1c2ccc(C(F)(F)F)cc2[C@@H](N(Cc2cc(C(F)(F)F)cc(C(F)(F)F)c2)C(=O)OC)C[C@H]1CC (10 µM) | 0.259 | 93% (inactive)
CCC(=O)O[C@]1(C(=O)CCl)[C@@H](C)C[C@H]2[C@@H]3CCC4=CC(=O)C=C[C@]4(C)[C@@]3(F)[C@@H](O)C[C@@]21C [clobetasol-propionate] (10 µM) | 0.00072 | 105% (inactive)
CN(C)CC[C@@](O)(c1ccccc1)c1ccccc1Cl [clofedanol] (10 µM) | -0.0705 | 110% (inactive)
CCCCCCCCN=c1ccn(CCCCCCCCCCn2ccc(=NCCCCCCCC)cc2)cc1 [octenidine] (0.833333 µM) | -0.0145 | 108% (inactive)
CC(C)[C@@]1(NC(=O)[C@@H]2C[C@@H]3c4cccc5[nH]cc(c45)C[C@H]3N(C)C2)O[C@@]2(O)[C@@H]3CCCN3C(=O)[C@H](Cc3ccccc3)N2C1=O [dihydroergocristine] (10 µM) | -0.123 | 117% (inactive)
CCCC[C@@H](C=O)NC(=O)[C@H](CC(C)C)NC(=O)OCc1ccccc1 [calpeptin] (10 µM) | 0.815 | 12.5% (active)
COc1cc2c3cc1Oc1cc(ccc1O)C[C@@H]1c4c(cc(OC)c(O)c4Oc4ccc(cc4)C[C@@H]3N(C)CC2)CC[N+]1(C)C [tubocurarine] (10 µM) | -0.0274 | 110% (inactive)
CN1CCN(C(c2ccccc2)c2ccccc2)CC1 [cyclizine] (10 µM) | -0.126 | 108% (inactive)
CC(=O)N(CC(O)CO)c1c(I)c(C(=O)NCCO)c(I)c(C(=O)NCC(O)CO)c1I (configuration not stated) [ioxilan] (10 µM) | 0.00249 | 114% (inactive)
CCCCCCCCNC(C)C(O)c1ccc(SC(C)C)cc1 (configuration not stated) [suloctidil] (10 µM) | 0.834 | 21.5% (active)
NS(=O)(=O)c1cc2c(cc1C(F)(F)F)NC(Cc1ccccc1)NS2(=O)=O (configuration not stated) [bendroflumethiazide] (10 µM) | 0.136 | 87.5% (inactive)
CCc1cncnc1N1CCN(Cc2nc3cc(C(F)(F)F)ccc3[nH]2)CC1 (10 µM) | -0.441 | 116% (inactive)
C=CCN1CCc2nc(N)sc2CC1 [talipexole] (10 µM) | -0.1 | 104% (inactive)
CN[C@@H]1[C@H](O)[C@H](NC)[C@H]2O[C@@]3(O)C(=O)C[C@@H](C)O[C@H]3O[C@@H]2[C@H]1O [spectinomycin] (0.833333 µM) | 0.0353 | 102% (inactive)
CC1CS(=O)(=O)CCN1/N=C/c1ccc([N+](=O)[O-])o1 (configuration not stated) [nifurtimox] (10 µM) | 0.0407 | 102% (inactive)
CN1CCN(Cc2ccc(Nc3ncc(Cl)c(Nc4ccccc4S(=O)(=O)N(C)C)n3)cc2)CC1 (10 µM) | -0.145 | 120% (inactive)
O=C(O)C[C@H]1CC[C@H](c2ccc(NC(=O)c3nnc(Nc4ccc(F)c(F)c4)o3)cc2)CC1 (10 µM) | 0.115 | 91% (inactive)
